Inconclusive results are not listed. Where a call stands in place of a potency, no number is given. The source made the active and inactive calls. Calls follow the shape of the dose curve; as a rule, active = well fitted inhibition curve with a large enough effect; inconclusive = small, poorly fitted or top-dose-only effect; inactive = flat fitted curve, though single readings scatter.
biological target: Luciferin 4-monooxygenase (Photinus pyralis) (UniProt P08659); assay: qHTS Assay for Inhibitors of Firefly Luciferase from the GSK Published Protein Kinase Inhibitor Set; conditions: purified firefly luciferase, luminescence inhibition; series mostly up to 57.5 µM
Method in brief: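 Purified P. pyralis luciferase, 10nM, with 10uM D-luciferin and 10uM ATP in 50mM Tris acetate pH 7.5, 10mM Mg acetate, 0.01% Tween-20, 0.05% BSA. Titration ~60uM to 300pM; luminescence read after about 5 min.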
Potency is read from the fitted curve at half-maximal effect.

Luciferin 4-monooxygenase (Photinus pyralis), sequence (P08659 whole entry, looked up): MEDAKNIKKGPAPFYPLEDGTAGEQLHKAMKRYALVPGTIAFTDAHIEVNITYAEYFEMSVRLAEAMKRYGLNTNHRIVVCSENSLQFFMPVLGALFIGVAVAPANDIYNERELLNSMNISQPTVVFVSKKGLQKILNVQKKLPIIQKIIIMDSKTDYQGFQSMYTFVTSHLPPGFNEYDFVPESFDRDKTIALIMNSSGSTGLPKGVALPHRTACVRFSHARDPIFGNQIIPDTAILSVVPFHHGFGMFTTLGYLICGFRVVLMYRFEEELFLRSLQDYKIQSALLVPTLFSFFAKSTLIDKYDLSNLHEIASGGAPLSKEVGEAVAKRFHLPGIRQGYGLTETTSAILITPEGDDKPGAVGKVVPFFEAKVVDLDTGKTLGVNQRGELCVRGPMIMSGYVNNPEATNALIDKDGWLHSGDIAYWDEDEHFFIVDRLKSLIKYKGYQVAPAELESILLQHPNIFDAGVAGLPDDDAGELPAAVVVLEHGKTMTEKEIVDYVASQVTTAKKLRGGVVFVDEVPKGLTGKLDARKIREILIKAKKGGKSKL

| Compound | Potency |
| --- | --- |
| CN(C)CCOc1ccc(-c2nc(-c3ccc4c(c3)CCC4=NO)c(-c3ccncc3)[nH]2)cc1 | 14.6 µM (active) |
| NS(=O)(=O)c1ccc(Nc2ncc(-c3ccccc3)o2)cc1 | inactive |
| CC(=Nc1ccc(S(N)(=O)=O)cc1)c1c(O)[nH]c2ccccc12 | 3.66 µM (active) |
| CC(=O)Nc1cccc(C#Cc2cncnc2Nc2ccc(OCc3cccc(F)c3)c(Cl)c2)n1 | inactive |
| O=S(=O)(CCOCc1ccc(-c2ccc3ncnc(Nc4ccc(OCc5cccc(F)c5)c(Cl)c4)c3c2)o1)c1ccccc1 | inactive |
| CCn1c(-c2nonc2N)nc2cncc(C(=O)NCCNC)c21 | inactive |
| COc1cccc(-n2nc(C)c3c(NN=C(C)c4ccncc4)ncnc32)c1 | inactive |
| NS(=O)(=O)c1ccc(N=Cc2c(O)[nH]c3ccc4ncsc4c23)cc1 | inactive |
| CCn1c(-c2nonc2N)nc2c(C#CC(C)(C)O)nc(OCC(N)c3ccccc3)cc21 (stereo unspecified) | inactive |
| NC(=O)c1cccc(Nc2nccc(Nc3cccc4[nH]ncc34)n2)c1 | 13 µM (active) |
| N#Cc1cccc(Nc2nccc(-c3cnn4ncccc34)n2)c1 | inactive |
| Clc1ccc(CNc2nccc(-c3cnn4ncccc34)n2)cc1 | inactive |
| Cc1ccc(C(=O)NC(C)C)cc1-c1ccc(C(=O)NCC2CC2)cc1 | inactive |
| NC(=O)CCc1ccccc1Oc1nccc(-c2c(-c3ccc(F)cc3)ncn2C2CCNCC2)n1 | inactive |
| CC(Oc1cc(-n2cnc3ccc(OCC4CCN(C)CC4)cc32)sc1C(N)=O)c1ccccc1C(F)(F)F (stereo unspecified) | inactive |
| CCN1CCC(C(=O)Nc2n[nH]c3nnc(-c4cccc(F)c4F)cc23)CC1 | inactive |
